Most compounds without a hit are left out; they make up all but 2.8% or so of the library.
HEK293 tox: cytotoxicity counter-screen for GLP-1 receptor inverse agonists. HEK293 cAMP-luciferase reporter cells, luminescence, 24 h. 0.13% of 410,000 active. AID 624418. Potency, µM (series often up to 38.3 µM), for the others: at the highest dose activity change, negative = inhibition, hits mostly inhibitors;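 note: loss of luciferase light is scored as toxicity; % is set by controls: 0 for no effect and ±100 for the full control effect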
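Luminescence readout: signal drop marks cytotoxicity. Plated cells grew 12 h at 37 °C, 5% CO2, received 23 nL compound for 24 h, then got luciferase reagent, read after 12 min at RT.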
BRCA1 expr act: BRCA1 expression activation | MCF7-BRCA1-FFLuc reporter, luminescence, 48 h; response scale: scaled: vehicle 0%, 10 µM genistein 100% | AID 624202 | 1.1% of 380,000 active | Potency, µM (highest dose often 46.1 µM), without a hit: at the highest dose activation, usual class: activators; note: nearly all actives have a fitted effect of over 80% in size
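Reporter cells (MCF7, BRCA1 promoter-firefly luciferase) received library compounds across a concentration series for 48 h. End-point luminescence was measured and concentration-effect curves derived after normalization.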
Mito fusion act: inhibitors of mitochondrial division or activators of mitochondrial fusion | Potency, µM (highest dose often 46.1 µM), for inactives: at the top dose growth rescue (activation), hits mostly activators | 0.23% of 320,000 active | S. cerevisiae fusion-defective mutant growth rescue, CellTiterGlo 48 h; note: % of control where 0% means no effect; nearly all actives have a fitted effect of over 45% in size
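Read-out: ATP-based luminescence (CellTiterGlo, 10 min ambient) reporting growth of fusion-defective ts yeast after 48 hours at 37C on glycerol/ethanol YPEG medium in the presence of compound.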
GLP-1R inv ag: inverse agonists of human GLP-1 receptor | P43220 | HEK293 GLP-1R CRE-luciferase, luminescence, 24 h; GLP-1R form is constitutively active | Potency, µM (series often up to 38.3 µM), for inactives: top-dose activity change, negative = inhibition, actives largely listed as inhibitors | 1.6% of 410,000 active; note: % is set by controls: 0 for no effect and ±100 for the full control effect; nearly all actives have a fitted effect of over 55% in size
Target sequence (P43220 whole entry, looked up): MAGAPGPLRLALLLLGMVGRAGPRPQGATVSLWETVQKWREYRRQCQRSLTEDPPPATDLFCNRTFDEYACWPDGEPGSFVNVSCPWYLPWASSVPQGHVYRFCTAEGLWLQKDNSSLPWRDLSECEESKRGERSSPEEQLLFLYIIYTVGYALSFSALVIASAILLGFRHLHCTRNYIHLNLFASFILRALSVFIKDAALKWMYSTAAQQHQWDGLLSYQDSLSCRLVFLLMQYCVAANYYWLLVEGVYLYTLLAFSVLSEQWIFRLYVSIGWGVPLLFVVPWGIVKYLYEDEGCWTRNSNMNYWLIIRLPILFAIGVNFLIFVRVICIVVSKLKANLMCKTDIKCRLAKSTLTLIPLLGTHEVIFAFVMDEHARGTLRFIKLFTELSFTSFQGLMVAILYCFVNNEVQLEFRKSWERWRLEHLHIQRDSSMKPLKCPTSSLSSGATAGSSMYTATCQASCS
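qHTS in 1536-well format: reporter HEK293 cells expressing constitutive GLP-1R activity in DMEM + 10% Nu serum, 24 hr with compounds at 37 deg C, luminescence read after 12 min with detection reagent.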
GLP1R ag: agonists of human GLP-1 receptor | P43220 | HEK293 GLP-1R CRE-luciferase, luminescence, 4-6 h; cells express a hypersensitive GLP-1R form | Potency, µM (highest dose often 45.6 µM), for the others: top-dose activation, actives largely listed as activators | 0.007% of 380,000 active; note: % of control where 0% means no effect
Active calls of the source: *; ? = inconclusive; . = no result given; ! = repeats disagree. Calls come from the whole dose curve; as a rule, active = well fitted curve in the direction sought with a large enough effect; inconclusive = small, poorly fitted or top-dose-only effect, or another doubt; inactive = no such curve, though single readings can be large; an effect the other way counts as inactive or inconclusive. Potency is the fitted concentration of half-maximal effect.

SMILES | HEK293 tox | BRCA1 expr act | Mito fusion act | GLP-1R inv ag | GLP1R ag
O=C(CSc1n[nH]c(=O)[nH]c1=O)Nc1cccc(S(=O)(=O)N2CCOCC2)c1 | 1.4% | -15.1% | 12.4% | 5.4% | 2.5%
O=c1c2ccccc2sn1-c1cccc(Cl)c1 | ? | 50.8% | . | ? | -2.9%
O=C(CN1CCOCC1)Nc1cccc(C(=O)Nc2cccc(C(F)(F)F)c2)c1 | ? | -32.2% | -4.9% | -23.2% | -5.4%
CCc1ccc(CN(C)C(=O)C2CCC(=O)N(CCCN3CCCC3=O)C2)cc1 (centres undefined) | 13.6% | -12.8% | 0.1% | -3.8% | -8.7%
O=C(Nc1ccc(CN2CCOCC2)cc1)c1ccc(Cl)cc1 | -9.2% | 12.6µM* | 4.9% | -10.7% | -0.1%
CN1/C(=C\C=C2/SC(=S)NC2=O)C(C)(C)c2ccccc21 | ? | -45.6% | 0.8% | ? | 5.1%
CCc1cccc(C)c1NC(=S)NCCc1c(C)[nH]c2ccc(C)cc12 | ? | -33.0% | 4.9% | ? | -4.5%
CC#C[C@]1(O)CC[C@H]2[C@@H]3CCC4=CC(=O)CCC4=C3[C@@H](c3ccc(N(C)C)cc3)C[C@@]21C | -4.1% | 0.0% | 9.2µM*! | ? | -4.8%
CC1(C)Nc2ccccc2C(=O)N1c1ccc(Br)cc1 | 14.4% | ? | . | ? | 2.6%
N#C/C(=C\c1ccc(OCc2ccccc2)cc1)C(=O)Nc1ccc(C(=O)O)cc1 | 3.6% | 11.2µM* | 0.2% | 25.1% | 5.2%
COc1cccc(-c2cc(C(=O)Nc3cnn(Cc4ccc(Cl)cc4Cl)c3)no2)c1 | -18.1% | . | . | 10.9% | .
CN(C)Cc1ccccc1C(O)(c1ccccc1)c1ccccc1 | -6.0% | -18.8% | -5.1% | ? | 2.1%
Cc1ccc(CCNC(=O)c2ccc(CS(=O)(=O)c3ccc(Cl)cc3)o2)cc1 | -9.1% | . | . | -12.9% | .
Cc1cccc(C2=NN(c3ccccc3)[C@H](CO)[C@H]2c2ccc(Cl)cc2)c1 | 192.5% | -59.8% | . | 10µM* | -3.8%
CN(C(=S)NC(=O)c1ccccc1Br)C1CCCCC1 | ? | 0.5% | -9.0% | 10µM* | 2.5%
CC1CCCN(C(=O)c2ccc(OC3CCN(CCc4ccccc4)CC3)cc2)C1 (centres undefined) | ? | -37.5% | -11.4% | 8.91µM* | 2.6%
COCC(C)n1c(SCC(=O)NCCC2=CCCCC2)nc2ccccc2c1=O (centres undefined) | 5.1% | -13.2% | 11.6% | ? | -1.4%
CC(=O)c1ccc(NC(=O)CCc2c(C)nn(-c3ccc(N4CCCCC4)nn3)c2C)cc1 | 8.2% | . | . | 10.1% | .
C=C(C)CNC(=S)NN=C1c2ccccc2-c2ccccc21 | ? | -62.0% | -8.6% | ? | 11.2µM*
N#C/C(=C\c1ccc(OCc2ccc(C(=O)O)cc2)cc1)C(=O)N1CCOCC1 | -15.5% | ? | 2.0% | 1µM* | -4.4%
COc1cc([N+](=O)[O-])ccc1NC(=O)Cc1ccc(F)cc1 | 3.6% | -14.0% | 23.1% | -1.3% | 8.6%
O=S1(=O)N=C(Nc2nc3c(s2)CCCC3)c2ccccc21 | ? | 88.0% | 0.4% | 4.47µM* | -33.1%
CCN1C[C@@H]2[C@@H]3C(=O)N(Cc4ccccc4)C(=O)[C@@H]3[C@](Cc3ccccc3)(C(=O)OC)N2C1=NC | -1.1% | -8.4% | . | 2.6% | -8.2%
Cn1cc(CN2CCC(C(=O)Nc3ccc(Oc4ccccc4F)cc3)CC2)cn1 | 22.6% | 0.0% | 2.6% | 11.2µM* | -3.0%
Fc1ccc(C(CCCn2nnc(-c3cccnc3)n2)c2ccc(F)cc2)cc1 | -9.3% | -81.7% | 0.3% | 10µM* | -2.5%
CCOc1ncccc1C(=O)OCC(=O)c1ccc(OC)c(OC)c1 | 0.4% | 18.2% | -8.8% | 49.2% | -0.3%
COc1ccc2cc3cc(C(=O)NCCCN4CCc5ccccc5C4)sc3nc2c1 | 1.9% | 7.08µM* | -6.3% | 0.0% | 1.9%
O=C1Nc2ccc([N+](=O)[O-])cc2OC1CCN1CCN(c2ccccc2)CC1 (centres undefined) | -22.2% | -3.3% | 3.6% | 11.2µM* | -0.2%
CC(C)(C)c1ccc(C(=O)Nc2ccc(Oc3cccnc3)nc2)cc1 | -5.1% | -33.3% | -4.3% | 8.91µM* | 0.4%
CCOc1ccc(N(C)S(=O)(=O)c2ccc3[nH]cc(C(=O)NCCCOC)c(=O)c3c2)cc1 | 13.9% | -13.5% | 0.5% | 5.7% | -1.0%

From PubChem BioAssay
